{
  "source": "PubChem BioAssay (NCI)",
  "note": "This is part of a sample that, as a whole, favours compounds with a hit. Of some 83,000 tested, about 20% had one in any assay.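 How to read the values: 0–100, growth inhibition (40 = 60% inhibited); 0, no net growth; -100 to 0, cell death (-40 = 40% of starting cells died; -100 = all dead).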 Unmarked numbers belong to inactive results. Calls of active or inactive are those of the source. How the source made its calls: active means growth percent below 10; inactive means the rest.",
  "data": [
    {"tested_on": "DU-145 prostate", "assay": "NCI-60 one-dose screen, 48 h (100 = growth as untreated, 0 = no growth, -100 = all killed)", "details": "10 µM unless noted", "values": [
      {"compound": "Nc1ccc(CCCCc2ccccc2)c(Cl)c1", "growth": "103%"},
      {"compound": "Nc1ccc(S(=O)(=O)Nc2ccsc2-c2nc(-c3ccccc3)no2)cc1", "growth": "76.5%"},
      {"compound": "C=C(CNCCc1ccc(O)cc1)[C@@H]1CC[C@]2(COC3CCCCO3)CC[C@]3(C)[C@H](CC[C@@H]4[C@@]5(C)CCC(NCCO)C(C)(C)[C@@H]5CC[C@]43C)[C@@H]12", "note": "(some centres undefined)", "growth": "-91.9% (active)"},
      {"compound": "OC(COc1cccc2ccccc12)CN1CCN(c2ccccc2)CC1", "note": "(centres undefined)", "growth": "109%"},
      {"compound": "Cc1[nH]c(-c2nc3ccccc3[nH]2)c(C)c1C(=O)N1CCc2sccc2C1", "growth": "102%"},
      {"compound": "CC(C)n1nc(C#Cc2cccc(NC(=O)c3cccc(C(F)(F)F)c3)c2)c2c(N)ncnc21", "growth": "-22.9% (active)"},
      {"compound": "Cc1cc(NS(=O)(=O)c2ccccc2)c(OS(=O)(=O)c2ccccc2)cc1C", "growth": "120%"},
      {"compound": "OCCCCc1nccc2c1[nH]c1ccccc12", "growth": "114%"},
      {"compound": "C=C(C)[C@@H]1CC[C@]2(CNCCO)CC[C@]3(C)[C@H](CC[C@@H]4[C@@]5(C)CCC(N)[C@@](C)(CO)[C@@H]5CC[C@]43C)[C@@H]12", "note": "(some centres undefined)", "growth": "10.3%"},
      {"compound": "OC(c1cccc(OCc2ccccc2)c1)c1nnc(-c2ccccc2)o1", "note": "(centres undefined)", "growth": "107%"},
      {"compound": "Cl.[Pt].[c-]1ccccc1-c1ccccn1.c1ccc(P(c2ccccc2)C([PH+](c2ccccc2)c2ccccc2)[PH+](c2ccccc2)c2ccccc2)cc1", "growth": "24.1%"},
      {"compound": "COc1cc2c(c(OC)c1OC)C(=O)/C(=C/c1cc(C)c(O)c(C)c1)S2", "growth": "12.3%"},
      {"compound": "O=C(Nc1ccccn1)[C@H](O)[C@@H](O)C(=O)N1CCOCC1", "growth": "106%"},
      {"compound": "CC(C)(C)N1CC(OC(N)=O)C1", "growth": "109%"},
      {"compound": "O=C(NC1CCOCC1)c1ccc2c(c1)CN(c1ncc(Cc3cccc(-n4cccn4)c3)s1)CC2", "growth": "88.2%"},
      {"compound": "CN1C[C@@H](c2ccc(Cl)cc2)[C@]2(NC(=S)N(c3ccc(F)c(Cl)c3)C2=O)[C@@]12C(=O)NC1C=CC(Cl)=C[C@H]12", "note": "(some centres undefined)", "growth": "67.3%"},
      {"compound": "CCCN1CCN(c2ccc3nc(-c4ccc5nc(-c6ccc(OCC)c(OCC)c6)[nH]c5c4)[nH]c3c2)CC1", "growth": "-64.1% (active)"},
      {"compound": "NC(=S)c1csc(CCNC(=O)c2ccccc2)n1", "growth": "129%"},
      {"compound": "CCN(CCO)CC(=O)c1cc(Cl)cc(Cl)c1Cl", "growth": "103%"},
      {"compound": "C=CC(=O)Nc1cccc(C)c1Nc1cc(-c2cccnc2Cc2c(C)c(OC)cc(OC)c2C)ncn1", "growth": "11.4%"},
      {"compound": "N#Cc1c(NC(=O)c2ccccc2I)sc2c1CCCC2", "growth": "62.9%"},
      {"compound": "C#CC[C@H](N)C(=O)O", "growth": "104% [20 µM]"},
      {"compound": "COc1ccc(-n2ncn(CCCCCCn3cnn(-c4ccc(OC)cc4)c3=O)c2=O)cc1", "growth": "101%"},
      {"compound": "CC(C)OC(=O)OCOP(=O)(OCOC(=O)OC(C)C)C1CCCN(O)C1=O", "note": "(centres undefined)", "growth": "52.5%"},
      {"compound": "O=C(/C=C/C12c3ccccc3C(c3ccccc31)C1C(=O)N(c3ccc(Cl)cc3)C(=O)C12)c1ccccn1", "note": "(centres undefined)", "growth": "-86.5% (active)"},
      {"compound": "Cc1ccc(S(=O)(=O)N(CC[C@@H]2C[C@H]2c2cc3ccccc3o2)C(=O)NC2CCCCC2)cc1", "growth": "107%"},
      {"compound": "COc1cc2c(cc1OC)-c1ccc3cc4c(cc3c1N(CCCN1CCCCC1)C2)OCO4", "growth": "51.1%"},
      {"compound": "COc1cc2cc(Oc3ccc(NC(=O)Nc4cc(C(F)(F)F)cc(C(F)(F)F)c4)cc3)c(C)nc2cc1OCCN1CCCCC1", "growth": "-95% (active)"},
      {"compound": "CCN(CC)CCOC(=O)Nc1ccccc1Cl", "growth": "107%"},
      {"compound": "COc1cc(CNC(=O)/C=C/C=C/c2ccc3c(c2)OCO3)ccc1OCc1cn(-c2ccc(Cl)c(Cl)c2)nn1", "growth": "-32.3% (active)"},
      {"compound": "N#C/C=C(\\c1ccc([N+](=O)[O-])cc1)n1nnc2cc(Cl)c(Cl)cc21", "growth": "-21.2% (active)"},
      {"compound": "CNC(=O)c1c(NC(=O)c2ccc(C(C)(C)C)cc2)sc2c1CCC(=O)C2", "growth": "27.7%"},
      {"compound": "CCCCOc1ccc(NC(=O)n2nc(N=NN(C)C)c3ccc(Cl)cc32)cc1", "growth": "106%"},
      {"compound": "CC[C@@H](C[C@H](CCO)c1ccccc1)c1cc2ccccc2o1", "growth": "97.9%"},
      {"compound": "N=c1ccn2c(n1)OC1C(O)C(CO)OC12", "note": "(centres undefined)", "growth": "11.7%"},
      {"compound": "Cc1cc(N2CCCCC2)nc(N(CCNc2ccnc3cc(Cl)ccc23)Cc2ccccn2)n1", "growth": "61.9%"},
      {"compound": "CCOc1ccc2nc(-c3cccc(OCC(=O)NC(C)C)c3)nc(Nc3ccc(-c4cn[nH]c4)cc3)c2c1", "growth": "4.3% (active)"},
      {"compound": "C=C1C(=O)O[C@H]2[C@H]1CC/C(Cn1cc(CNCCc3c[nH]c4ccc(Cl)cc34)nn1)=C\\CC[C@@]1(C)O[C@@H]21", "growth": "83.6%"},
      {"compound": "CS(=O)(=O)c1ccc(-c2nc3cc(Cl)ccc3n2CC(=O)N/N=C/c2ccc(Cl)cc2)cc1", "growth": "70.1%"}
    ]}
  ]
}
